Drawing on PubChem BioAssay AID624496 (National Center for Advancing Translational Sciences (NCATS), 2012), this text covers activity, negative = inhibition and Potency for 40 compounds.

Records with an inconclusive call do not appear. Activity calls are given as the source filed them. Calls follow the shape of the dose curve; as a rule, active = well fitted inhibition curve with a large enough effect; inconclusive = small, poorly fitted or top-dose-only effect, or another doubt; inactive = no such curve, though single readings can be large or run the other way.

In the experiment the target is D(2) dopamine receptor (Homo sapiens) (UniProt P14416). Description: HTS Assay for Allosteric Antagonists of the Human D2 Dopamine Receptor: SAR in Primary Assay. The settings on record: HEK293 T-REx D2 cells, calcium flux, dopamine EC80 antagonism; activity, negative = inhibition: at 41.8 µM (top of the series) unless noted. The source says: Dopamine receptors (DARs) are involved in the etiology and/or therapy of a number of neuropsychiatric and endocrine disorders. For instance, all receptor-based antiparkinsonian drugs work via stimulating the D2 DAR subtype whereas all FDA-approved antipsychotic agents are antagonists of this receptor. […] There are three different types of allosteric modulators that we are seeking, two of which will stimulate or augment receptor signaling, allosteric agonists and potentiators, while the third, allosteric antagonists, will attenuate receptor signaling. The present project is looking for compound antagonism after an EC80 addition of dopamine by tracking calcium flux in a […], inducible Hek293 Trex D2 cell line, which act through an allosteric site. NIH Chemical Genomics Center [NCGC] NIH Molecular Libraries Probe Centers Network [MLPCN] MLPCN Grant: NS064831 Assay Submitter (PI): David Sibley
Sequence of D(2) dopamine receptor (Homo sapiens) (P14416 whole entry, looked up): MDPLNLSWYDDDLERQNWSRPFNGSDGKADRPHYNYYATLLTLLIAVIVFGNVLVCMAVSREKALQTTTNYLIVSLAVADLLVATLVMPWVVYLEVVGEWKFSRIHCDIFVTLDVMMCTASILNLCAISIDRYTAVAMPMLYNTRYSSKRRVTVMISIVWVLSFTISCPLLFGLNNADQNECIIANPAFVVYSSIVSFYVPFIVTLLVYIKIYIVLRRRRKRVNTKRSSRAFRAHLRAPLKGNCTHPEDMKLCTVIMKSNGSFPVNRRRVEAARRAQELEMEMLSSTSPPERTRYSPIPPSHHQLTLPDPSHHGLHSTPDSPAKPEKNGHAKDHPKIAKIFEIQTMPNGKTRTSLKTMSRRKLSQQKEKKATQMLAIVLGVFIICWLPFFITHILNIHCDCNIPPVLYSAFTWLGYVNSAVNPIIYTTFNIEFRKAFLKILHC
Freshly passaged cells are plated in 1536 well black, clear bottom plates at a density of 4000 cells/well in 3 ul of complete media containing 1x tetracycline inducer. After an overnight incubation at 30 deg C in 5% CO2, cells are loaded with 2 ul of the no wash Calcium Assay Kit (ABD Bioquest) and incubated at room temperature for 30 to 90 minutes. Agonist read: A 10 cycle (1 second/cycle) baseline measurement is taken and then the FDSS online 1536 pintool delivers 23 nl of compound library (as well as dopamine controls) to the plate. The plate is measured for kinetically at 1 cycle/sec for 180 seconds. Following the 180 second read, 1 ul of an EC80 (negative modulation assay) is delivered by an onboard pipette head. Measurements are taken kinetically for an additional 180 seconds.
For orientation: Calcium assays in cells follow changes in intracellular calcium, usually with a dye or a luminescent sensor.
For the compound `COc1ccc(CNC(=O)c2ccc3c(c2)C(=O)c2ccccc2C3=O)cc1`, the activity, negative = inhibition is -113%.

With `CN(C)CCCNC(=O)c1ccc2c(c1)N(C)C(=O)c1ccccc1S2=O` (stereo not given), the activity, negative = inhibition is -85.7% [at 4.65 µM] (active).

Consider `CCN1C(=O)c2ccccc2S(=O)c2ccc(C(=O)NCc3ccc(C(C)(C)C)cc3)cc21` (stereo not given), for which the Potency was 0.353 µM (active).

Take `CN1C(=O)c2ccccc2S(=O)c2ccc(C(=O)NCc3cccc(Cl)c3)cc21` (stereo not given): the Potency was 0.28 µM (active).

For `CN1C(=O)c2ccccc2S(=O)c2ccc(C(=O)NCc3ccc(Cl)cc3)cc21` (stereo not given), the Potency is 0.353 µM (active).

For `CN1C(=O)c2ccccc2S(=O)c2ccc(C(=O)NCc3ccccc3)cc21` (stereo not given), the Potency is 0.56 µM (active).

In the case of `CCN1C(=O)c2ccccc2S(=O)c2ccc(C(=O)NCc3ccc4c(c3)OCO4)cc21` (stereo not given), the Potency was 0.112 µM (active).

Regarding `COc1ccc(CNC(=O)c2ccc3c(c2)N(Cc2ccccc2)C(=O)c2ccccc2S3=O)cc1` (stereo not given), the Potency was 0.0887 µM (active).

For `CCN1C(=O)c2ccccc2S(=O)c2ccc(C(=O)NCc3ccc(C#N)cc3)cc21` (stereo not given), the Potency was 0.141 µM (active).

As for `CCN1C(=O)c2ccccc2S(=O)c2ccc(C(=O)Nc3ccccc3)cc21` (stereo not given), the Potency is 0.141 µM (active).

With `CN1C(=O)c2ccccc2S(=O)c2ccc(C(=O)NCc3ccc(Br)cc3)cc21` (stereo not given), the Potency was 0.0705 µM (active).

For `CN1C(=O)c2ccccc2[S@](=O)c2ccc(C(=O)NCCc3cccs3)cc21`, the Potency is 0.28 µM (active).

In the case of `CCN1C(=O)c2ccccc2S(=O)c2ccc(C(=O)NCc3ccc(SC)cc3)cc21` (stereo not given), the Potency is 0.223 µM (active).

In the case of `CCCN1C(=O)c2ccccc2S(=O)c2ccc(C(=O)NCc3ccc(OC)cc3)cc21` (stereo not given), the Potency was 1.77 µM (active).

As for `CN1C(=O)c2ccccc2S(=O)c2ccc(C(=O)NCc3ccccn3)cc21` (stereo not given), the Potency is 0.223 µM (active).

As for `CCN1C(=O)c2ccccc2S(=O)(=O)c2ccc(C(=O)NCc3ccc(OC)cc3)cc21`, the activity, negative = inhibition is -113%.

On to `CCN1C(=O)c2ccccc2[S@](=O)c2ccc(C(=O)N[C@H](C)c3ccc(Br)cc3)cc21`, for which the Potency was 8.87 µM (active).

On to `CCN1C(=O)c2ccccc2S(=O)c2ccc(C(=O)NCc3ccc(S(C)(=O)=O)cc3)cc21` (stereo not given), for which the Potency was 0.56 µM (active).

As to `CCN1C(=O)c2ccccc2Sc2ccc(C(=O)NCc3ccc(OC)cc3)cc21`, the Potency was 0.887 µM (active).

Turning to `CCN1C(=O)c2ccccc2[S@](=O)c2ccc(C(=O)NCc3ccc(F)cc3)cc21`, the Potency was 0.353 µM (active).

With `CCN1C(=O)c2ccccc2S(=O)c2ccc(NC(=O)Cc3ccc(F)cc3)cc21` (stereo not given), the Potency is 0.223 µM (active).

In the case of `CN1C(=O)c2ccccc2S(=O)c2ccc(C(=O)NCCc3cccs3)cc21` (stereo not given), the Potency is 0.0887 µM (active).

As to `CCN1C(=O)c2ccccc2[S@](=O)c2ccc(C(=O)NCc3ccc(OC)cc3)cc21`, the Potency was 8.87 µM (active).

As for `CCN1C(=O)c2ccccc2S(=O)c2ccc(C(=O)NC(C)c3ccccc3)cc21` (stereo not given), the Potency was 0.353 µM (active).

Regarding `CCN1C(=O)c2ccccc2S(=O)c2ccc(C(=O)N(C)Cc3ccc(OC)cc3)cc21` (stereo not given), the activity, negative = inhibition was -112% [at 4.65 µM].

As to `COc1ccc(CNC(=O)c2cccc(N3C(=O)c4ccccc4C3=O)c2)cc1`, the activity, negative = inhibition is -114%.

In the case of `CCN1C(=O)c2ccccc2S(=O)c2ccc(C(=O)NCc3ccc(C(F)(F)F)cc3)cc21` (stereo not given), the Potency is 0.141 µM (active).

As to `CCN1C(=O)c2ccccc2S(=O)c2ccc(C(=O)OCc3ccc(OC)cc3)cc21` (stereo not given), the Potency entry is “inactive”.

Consider `CN1C(=O)c2ccccc2[S@@](=O)c2ccc(C(=O)NCCc3cccs3)cc21`, for which the Potency was 0.0887 µM (active).

On to `CCN1C(=O)c2ccccc2S(=O)c2ccc(C(=O)NCc3ccc(F)cc3)cc21` (stereo not given), for which the Potency is 0.705 µM (active).

Consider `CN1C(=O)c2ccccc2S(=O)c2ccc(C(=O)NCCN3CCCCC3)cc21` (stereo not given), for which the Potency is 0.112 µM (active).

In the case of `CN1C(=O)c2ccccc2S(=O)c2ccc(C(=O)Nc3ccccc3)cc21` (stereo not given), the Potency was 0.28 µM (active).

On to `CCN1C(=O)c2ccccc2S(=O)c2ccc(NC(=O)Cc3ccc(OC)cc3)cc21` (stereo not given), for which the Potency was 0.705 µM (active).

As to `COc1ccc(CNC(=O)c2ccc3c(c2)N(C)C(=O)c2ccccc2S3=O)cc1` (stereo not given), the Potency is 0.112 µM (active).

For `CCN1C(=O)c2ccccc2[S@](=O)c2ccc(C(=O)NCc3ccc(C#N)cc3)cc21`, the Potency was 0.223 µM (active).

Turning to `CCN1C(=O)c2ccccc2S(=O)c2ccc(C(=O)Nc3ccc(OC)cc3)cc21` (stereo not given), the Potency is 0.887 µM (active).

As for `CN1C(=O)c2ccccc2[S@](=O)c2ccc(C(=O)NCc3cccnc3)cc21`, the Potency was 0.177 µM (active).

`CCN1C(=O)c2ccccc2S(=O)c2ccc(C(=O)NCc3ccc(OC)cc3)cc21` (stereo not given): the Potency is 0.0887 µM (active).

As for `CCN1C(=O)c2ccccc2S(=O)c2ccc(C(=O)NCc3ccccc3OC)cc21` (stereo not given), the activity, negative = inhibition was -21.4% (active).

For the compound `CCN1C(=O)c2ccccc2S(=O)c2ccc(C(=O)NCc3cc(OC)c(OC)c(OC)c3)cc21` (stereo not given), the activity, negative = inhibition turned out to be 23.4%.
